# Measurements reported in the supplement of paper PMC8728848.
# The entries come from a sample that favours the strongest signals as a whole.
# Tests used:
# Assay in all cases: glycan array binding signal (z-score within array); higher = stronger binding
# Conditions in all cases: glycan notation: IUPAC condensed, linker removed
# [1] = biological target: Fuc(a1-2)Gal(b1-3)GalNAc(a1-3)[Fuc(a1-2)]Gal(b1-4)GlcNAc
# How it was run: (§1)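 Glycan array binding is given as a within-array Z-score, which can be read as non-binding when negative. The arrays, 3228 of them, came from the Consortium for Functional Glycomics database and were retained only where the protein sequence was available. Z-scores were averaged across arrays of the same protein sequence at different concentrations or buffers and across linkers.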
# [2] = biological target: Fuc(a1-2)Gal(b1-4)GlcNAc(b1-2)[Fuc(a1-2)Gal(b1-4)GlcNAc(b1-4)]Man(a1-3)[Fuc(a1-2)Gal(b1-4)GlcNAc(b1-2)Man(a1-6)]Man(b1-4)GlcNAc(b1-4)GlcNAc
# How it was run: as §1
# [3] = biological target: Fuc(a1-2)Gal6S(b1-3)GlcNAc6S
# How it was run: as §1
# [4] = biological target: Fuc(a1-2)[Gal(a1-3)]Gal(b1-4)[Fuc(a1-3)]GlcNAc(b1-3)GalNAc
# How it was run: as §1
# [5] = biological target: Fuc(a1-2)[GalNAc(a1-3)]Gal(b1-4)[Fuc(a1-3)]GlcNAc(b1-3)GalNAc
# How it was run: as §1
# [6] = biological target: Fuc(a1-3)[Gal(b1-4)]GlcNAc(b1-4)Gal(b1-4)[Fuc(a1-3)]GlcNAc
# How it was run: as §1
# Gal(a1-2)Gal = biological target: Gal(a1-2)Gal
# How it was run: as §1
# Gal(a1-3)Gal(b1-3)GlcNAc = biological target: Gal(a1-3)Gal(b1-3)GlcNAc
# How it was run: as §1
# [7] = biological target: Gal(a1-4)Gal(b1-3)GlcNAc(b1-2)Man(a1-3)[Gal(a1-4)Gal(b1-3)GlcNAc(b1-2)Man(a1-6)]Man(b1-4)GlcNAc(b1-4)GlcNAc
# How it was run: as §1
# [8] = biological target: Gal(b1-3)GalNAc(a1-3)[Fuc(a1-2)]Gal(b1-4)GlcNAc
# How it was run: as §1
# [9] = biological target: Gal(b1-3)GalNAc(b1-4)Gal(b1-4)Glc
# How it was run: as §1
# [10] = biological target: Gal(b1-3)GlcNAc(b1-3)Gal(b1-4)GlcNAc(b1-3)Gal(b1-4)GlcNAc(b1-2)[Gal(b1-3)GlcNAc(b1-3)Gal(b1-4)GlcNAc(b1-3)Gal(b1-4)GlcNAc(b1-6)]Man(a1-6)[Gal(b1-3)GlcNAc(b1-3)Gal(b1-4)GlcNAc(b1-3)Gal(b1-4)GlcNAc(b1-2)Man(a1-3)]Man(b1-4)GlcNAc(b1-4)[Fuc(a1-6)]GlcNAc
# How it was run: as §1
# [11] = biological target: Gal(b1-4)GlcNAc(b1-3)Gal(b1-4)GlcNAc(b1-2)Man(a1-3)[Gal(b1-4)GlcNAc(b1-3)Gal(b1-4)GlcNAc(b1-2)Man(a1-6)]Man(b1-4)GlcNAc(b1-4)GlcNAc
# How it was run: as §1
# [12] = biological target: Gal(b1-4)GlcNAc(b1-3)Gal(b1-4)GlcNAc(b1-3)Gal(b1-4)GlcNAc(b1-3)Gal(b1-4)GlcNAc(b1-3)Gal(b1-4)GlcNAc(b1-2)[Gal(b1-4)GlcNAc(b1-3)Gal(b1-4)GlcNAc(b1-3)Gal(b1-4)GlcNAc(b1-3)Gal(b1-4)GlcNAc(b1-3)Gal(b1-4)GlcNAc(b1-6)]Man(a1-6)[Gal(b1-4)GlcNAc(b1-3)Gal(b1-4)GlcNAc(b1-3)Gal(b1-4)GlcNAc(b1-3)Gal(b1-4)GlcNAc(b1-3)Gal(b1-4)GlcNAc(b1-2)Man(a1-3)]Man(b1-4)GlcNAc(b1-4)[Fuc(a1-6)]GlcNAc
# How it was run: as §1
# [13] = biological target: Gal(b1-4)GlcNAc(b1-6)Gal(b1-4)GlcNAc
# How it was run: as §1
# Gal3S(b1-4)GlcNAc = biological target: Gal3S(b1-4)GlcNAc
# How it was run: as §1
# Gal3S6S(b1-4)GlcNAc6S = biological target: Gal3S6S(b1-4)GlcNAc6S
# How it was run: as §1
# Gal4S(b1-4)GlcNAc = biological target: Gal4S(b1-4)GlcNAc
# How it was run: as §1
# Gal6P(b1-4)GlcNAc = biological target: Gal6P(b1-4)GlcNAc
# How it was run: as §1
# Gal6S(b1-3)GlcNAc6S = biological target: Gal6S(b1-3)GlcNAc6S
# How it was run: as §1
# Gal6S(b1-4)GlcNAc6S = biological target: Gal6S(b1-4)GlcNAc6S
# How it was run: as §1
# [14] = biological target: GalNAc(b1-4)GlcNAc(b1-2)Man
# How it was run: as §1
# [15] = biological target: GalNAc3S(b1-4)[Fuc(a1-3)]GlcNAc
# How it was run: as §1
# GalNAc4S6S(b1-4)GlcNAc = biological target: GalNAc4S6S(b1-4)GlcNAc
# How it was run: as §1
# [16] = biological target: Glc(a1-6)Glc(a1-6)Glc(a1-6)Glc
# How it was run: as §1
# Glc(b1-6)Glc = biological target: Glc(b1-6)Glc
# How it was run: as §1
# [17] = biological target: GlcNAc(a1-4)Gal(b1-4)GalNAc
# How it was run: as §1
# [18] = biological target: GlcNAc(b1-2)Gal(b1-3)GalNAc
# How it was run: as §1
# [19] = biological target: GlcNAc(b1-3)Gal(b1-4)GlcNAc(b1-2)[GlcNAc(b1-3)Gal(b1-4)GlcNAc(b1-6)]Man(a1-6)[GlcNAc(b1-3)Gal(b1-4)GlcNAc(b1-2)Man(a1-3)]Man(b1-4)GlcNAc(b1-4)GlcNAc
# How it was run: as §1
# [20] = biological target: GlcNAc(b1-3)Gal(b1-4)GlcNAc(b1-3)Gal(b1-4)GlcNAc(b1-2)[GlcNAc(b1-3)Gal(b1-4)GlcNAc(b1-3)Gal(b1-4)GlcNAc(b1-6)]Man(a1-6)[GlcNAc(b1-3)Gal(b1-4)GlcNAc(b1-3)Gal(b1-4)GlcNAc(b1-2)Man(a1-3)]Man(b1-4)GlcNAc(b1-4)[Fuc(a1-6)]GlcNAc
# How it was run: as §1
# [21] = biological target: GlcNAc(b1-4)GlcNAc(b1-4)GlcNAc
# How it was run: as §1
# [22] = biological target: Neu5Ac(a2-3)Gal(b1-3)GlcNAc(b1-2)Man(a1-3)[Neu5Ac(a2-3)Gal(b1-3)GlcNAc(b1-2)Man(a1-6)]Man(b1-4)GlcNAc(b1-4)GlcNAc
# How it was run: as §1
# [23] = biological target: Neu5Ac(a2-3)Gal(b1-3)GlcNAc(b1-3)Gal(b1-3)GlcNAc
# How it was run: as §1
# [24] = biological target: Neu5Ac(a2-3)Gal(b1-3)GlcNAc(b1-3)GalNAc
# How it was run: as §1
# [25] = biological target: Neu5Ac(a2-3)Gal(b1-4)GlcNAc(b1-3)Gal
# How it was run: as §1
# [26] = biological target: Neu5Ac(a2-3)Gal(b1-4)GlcNAc(b1-3)Gal(b1-4)GlcNAc(b1-6)[Gal(b1-3)]GalNAc
# How it was run: as §1
# [27] = biological target: Neu5Ac(a2-3)Gal(b1-4)GlcNAc6S
# How it was run: as §1
# Neu5Ac(a2-6)Gal = biological target: Neu5Ac(a2-6)Gal
# How it was run: as §1
# [28] = biological target: Neu5Ac(a2-6)Gal(b1-4)GlcNAc(b1-2)Man(a1-3)[GlcNAc(b1-4)][Neu5Ac(a2-6)Gal(b1-4)GlcNAc(b1-2)Man(a1-6)]Man(b1-4)GlcNAc(b1-4)GlcNAc
# How it was run: as §1
# [29] = biological target: Neu5Ac(a2-6)Gal(b1-4)GlcNAc(b1-3)Gal(b1-4)[Fuc(a1-3)]GlcNAc(b1-3)Gal(b1-4)[Fuc(a1-3)]GlcNAc
# How it was run: as §1
# [30] = biological target: Neu5Ac(a2-6)GalNAc(b1-4)GlcNAc6S
# How it was run: as §1
# [31] = biological target: Neu5Ac(a2-8)Neu5Ac(a2-8)Neu5Ac(a2-3)Gal(b1-4)Glc
# How it was run: as §1
# [32] = biological target: Neu5Gc(a2-3)Gal(b1-3)[Fuc(a1-4)]GlcNAc
# How it was run: as §1
binder,measurement,setting,value
"MFG-E8 (Mus musculus), P21956 (protein) MQVSRVLAALCGMLLCASGLFAASGDFCDSSLCLNGGTCLTGQDNDIYCLCPEGFTGLVCNETERGPCSPNPCYNDAKCLVTLDTQRGDIFTEYICQCPVGYSGIHCETETNYYNLDGEYMFTTAVPNTAVPTPAPTPDLSNNLASRCSTQLGMEGGAIADSQISASSVYMGFMGLQRWGPELARLYRTGIVNAWTASNYDSKPWIQVNLLRKMRVSGVMTQGASRAGRAEYLKTFKVAYSLDGRKFEFIQDESGGDKEFLGNLDNNSLKVNMFNPTLEAQYIKLYPVSCHRGCTLRFELLGCELHGCSEPLGLKNNTIPDSQMSASSSYKTWNLRAFGWYPHLGRLDNQGKINAWTAQSNSAKEWLQVDLGTQRQVTGIITQGARDFGHIQYVASYKVAHSDDGVQWTVYEEQGSSKVFQGNLDNNSHKKNIFEKPFMARYVRVLPVSWHNRITLRLELLGC",glycan array binding signal (z-score),[1],0.179
same,glycan array binding signal (z-score),[2],0.01
same,glycan array binding signal (z-score),[3],8.57
same,glycan array binding signal (z-score),[4],2.33
same,glycan array binding signal (z-score),[5],1.65
same,glycan array binding signal (z-score),[6],-0.206
same,glycan array binding signal (z-score),Gal(a1-2)Gal,0.39
same,glycan array binding signal (z-score),Gal(a1-3)Gal(b1-3)GlcNAc,-0.404
same,glycan array binding signal (z-score),[7],-0.165
same,glycan array binding signal (z-score),[8],-0.266
same,glycan array binding signal (z-score),[9],-0.553
same,glycan array binding signal (z-score),[10],0.221
same,glycan array binding signal (z-score),[11],2.48
same,glycan array binding signal (z-score),[12],-0.342
same,glycan array binding signal (z-score),[13],-0.115
same,glycan array binding signal (z-score),Gal3S(b1-4)GlcNAc,-0.46
same,glycan array binding signal (z-score),Gal3S6S(b1-4)GlcNAc6S,2.81
same,glycan array binding signal (z-score),Gal4S(b1-4)GlcNAc,-0.4
same,glycan array binding signal (z-score),Gal6P(b1-4)GlcNAc,1.22
same,glycan array binding signal (z-score),Gal6S(b1-3)GlcNAc6S,3.04
same,glycan array binding signal (z-score),Gal6S(b1-4)GlcNAc6S,2.98
same,glycan array binding signal (z-score),[14],-0.038
same,glycan array binding signal (z-score),[15],0.832
same,glycan array binding signal (z-score),GalNAc4S6S(b1-4)GlcNAc,9.76
same,glycan array binding signal (z-score),[16],-0.038
same,glycan array binding signal (z-score),Glc(b1-6)Glc,2.4
same,glycan array binding signal (z-score),[17],5.5
same,glycan array binding signal (z-score),[18],0.853
same,glycan array binding signal (z-score),[19],-0.881
same,glycan array binding signal (z-score),[20],-0.08
same,glycan array binding signal (z-score),[21],-0.582
same,glycan array binding signal (z-score),[22],-0.096
same,glycan array binding signal (z-score),[23],-1.04
same,glycan array binding signal (z-score),[24],0.592
same,glycan array binding signal (z-score),[25],0.469
same,glycan array binding signal (z-score),[26],-0.309
same,glycan array binding signal (z-score),[27],-0.285
same,glycan array binding signal (z-score),Neu5Ac(a2-6)Gal,0.316
same,glycan array binding signal (z-score),[28],0.277
same,glycan array binding signal (z-score),[29],-0.437
same,glycan array binding signal (z-score),[30],3.05
same,glycan array binding signal (z-score),[31],-0.889
same,glycan array binding signal (z-score),[32],2.55
